Reference: PubChem BioAssay (Tox21)
Records with an inconclusive call do not appear. Active and inactive are the calls of the source. The call rests on the fitted dose curve.

Experiments:
[1] = molecular target: Acetylcholinesterase (Homo sapiens) (UniProt P22303); assay: Acetylcholinesterase (AChE) small molecule antagonists: colormetric cell-based qHTS assay (AID 1347395); further: nearly all actives have a fitted effect of over 30% in size
Method in brief: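 Neuroblastoma line SH-SY5Y supplied the enzyme; cells were preincubated with compound for 30 min at 37 C and 5% CO2. Acetylthiocholine with DTNB was then added for 90 min at 37 C, and thiocholine was measured by colour.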

[2] = molecular target: Acetylcholinesterase (Homo sapiens) (UniProt P22303); assay: Acetylcholinesterase (AChE) small molecule antagonists: enzyme-based qHTS assay (AID 1347397); details: Potency: AChE enzyme activity inhibition; outcome: AChE enzyme activity inhibition; further: nearly all actives have a fitted effect of over 55% in size
Method in brief: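 Compound or DMSO vehicle was pin-transferred onto recombinant human AChE (50 mU/mL as dispensed) and left 30 min at room temperature. Acetylthiocholine with DTNB then started the reaction, read colorimetrically 10 min later.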

[3] = molecular target: Acetylcholinesterase (Homo sapiens) (UniProt P22303); assay: Acetylcholinesterase (AChE) small molecule antagonists: fluorescence cell-based qHTS assay (AID 1347398); details: Potency: AChE activity; outcome: AChE activity; further: nearly all actives have a fitted effect of over 50% in size
Method in brief: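 Using neuroblastoma SH-SY5Y cells as the enzyme source, test chemicals are preincubated 30 min at 37 C; AChE-driven acetylthiocholine cleavage is then quantified by thiocholine-dependent Thiolite Green fluorescence after 40 min at room temperature.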

[4] = molecular target: Acetylcholinesterase (Homo sapiens) (UniProt P22303); assay: Acetylcholinesterase (AChE) small molecule antagonists: enzyme-based qHTS assay with human liver microsomes (AID 1347399); details: Potency: qHTS inhibition; outcome: qHTS inhibition; further: nearly all actives have a fitted effect of over 60% in size
Method in brief: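 Recombinant human AChE (50 mU/mL in the enzyme mix) and human liver microsomes (0.25 mg/mL final) were preincubated with compound and NADPH (0.25 mg/mL final) for 30 min at 37 C. Acetylthiocholine/DTNB was then added; thiocholine was read colorimetrically after 10 min at room temperature.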

Measured: Potency

Chain of Acetylcholinesterase (Homo sapiens) (P22303 whole entry, looked up): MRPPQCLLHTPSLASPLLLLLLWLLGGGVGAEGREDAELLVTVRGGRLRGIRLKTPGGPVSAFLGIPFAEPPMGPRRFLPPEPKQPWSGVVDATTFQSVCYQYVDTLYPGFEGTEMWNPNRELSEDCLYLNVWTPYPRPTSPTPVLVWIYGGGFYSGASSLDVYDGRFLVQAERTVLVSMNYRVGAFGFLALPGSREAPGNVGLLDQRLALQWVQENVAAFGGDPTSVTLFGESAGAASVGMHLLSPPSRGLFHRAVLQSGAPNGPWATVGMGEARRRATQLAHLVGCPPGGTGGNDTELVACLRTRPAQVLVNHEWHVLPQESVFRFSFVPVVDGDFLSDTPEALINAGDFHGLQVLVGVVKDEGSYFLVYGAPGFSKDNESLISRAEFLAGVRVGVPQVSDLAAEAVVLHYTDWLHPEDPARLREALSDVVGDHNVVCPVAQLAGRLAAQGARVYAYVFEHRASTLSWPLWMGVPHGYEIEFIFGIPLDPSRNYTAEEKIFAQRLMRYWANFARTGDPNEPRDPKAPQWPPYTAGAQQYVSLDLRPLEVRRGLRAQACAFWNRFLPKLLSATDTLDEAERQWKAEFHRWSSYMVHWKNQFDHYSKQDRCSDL

CCCCCCCCCCCBr
inactive: all assays above

Cc1[nH]cnc1-c1ccc(Cl)cc1
inactive: all assays above

C=C(C)C(=O)OCCOCC
inactive: all assays above

COc1cc2c(cc1OC)C(=O)CC2
inactive: all assays above

CCCCCCCCCI
inactive: all assays above
